Screening data: PubChem BioAssay, Broad Institute
Tg IFNy HTS: T. gondii growth inhibition with IFN-gamma, primary screen, cell-based | Toxoplasma gondii growth in IFN-gamma-treated host cells; active compounds read low | activity change, negative = inhibition, % (no concentration beside the values) | 69,000 compounds, 3.8% hits; in the data active = activity change below about -70%, passing the limit was not always enough;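 also: host cells are HeLa cells infected with Toxoplasma gondii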
Starred values were filed as active, the others as inactive; i = inactive. The sample as a whole holds a higher share of hits than the screen did.

SMILES	Tg IFNy HTS
CCC(=O)NCc1cccc(-c2ccc(OC)cc2OC)c1	-1
CC(C)CN1C(=O)CCc2cc(NC(=O)C3CCCCC3)ccc21	-37
COc1cccc(NC(=O)c2c(O)c3ccccc3n(-c3ccccc3)c2=O)c1	35
Cc1nc(CCNc2nc(-c3cccnc3)nc3c2CCNC3)sc1C	136
Fc1ccc2c(c1)C1(CCNCC1)CC2NCC1CC1 (centres undefined)	-27
Cc1cccc(-c2nc(CSc3nc4c(=O)[nH]cnc4n3-c3ccccc3)c(C)o2)c1	-110*
O=CNC1CCCc2c1[nH]c1ccc(Cl)cc21 (centres undefined)	-81*
CCn1c(C2CCCNC2)nn(CCN2CCN(c3ccccc3)CC2)c1=O (centres undefined)	-22
O=C(Nc1ccc(Cl)cc1)c1cc2c(s1)CCN2C(=O)C1CC1	207
O=S(=O)(c1ccc2c(c1)CCCC2)N1CCC2(CC1)NCCN=C2NCc1cccc(F)c1	-43
COc1cc(F)c(-c2nccn2CCCN2CCOCC2)cc1OC	6
Cc1ccc2c(c1)NC1(CCN(S(=O)(=O)c3ccc(C(C)(C)C)cc3)CC1)c1cccn1-2	22
CC(C)(Cc1ccc2ccccc2c1)NC[C@@H](O)COc1cccc(Cl)c1C#N	-72*
Cc1ccc(C)c(NCc2n[nH]c(=S)n2-c2ccccc2)c1	5
Cn1cc(C2COC3(CCCN(C(=O)c4ccccc4)C3)C2)cn1 (centres undefined)	106
OC(c1ccccn1)C1CCN(Cc2cccc3[nH]ccc23)CC1 (centres undefined)	-36
CC(C)NC(=O)CC1CC2(CCN(c3ncccn3)CC2)c2ccccc21 (centres undefined)	-68
CNC(=O)COC1COC2(CCN(Cc3cnn(C)c3)C2)C1 (centres undefined)	68
COc1ccc(-c2ccc(NC(=O)c3cccnc3)c(C)c2)c(OC)c1OC	-23
Cc1ncsc1CCN(C)C(=O)c1cn(CCC2CCCCC2)nn1	2
Cn1c(=O)c(C(=O)Nc2cnn(Cc3cccc(F)c3)c2)nc2ccccc21	-17
Cc1nc(-c2ccc(F)cc2)sc1-c1ccc(SCc2ccccc2)nn1	39
C[C@@H]1CN([C@@H](C)CO)C(=O)c2cc(/C=C/c3ccccc3)cnc2O[C@@H]1CN(C)S(=O)(=O)c1ccccc1F	-7
Cc1noc(C2CCCN2Cc2cccc(C(=O)Nc3c(C)noc3C)c2)n1 (centres undefined)	-10
O=C(O)c1cc(-c2ccccc2)c(C(F)(F)F)s1	19
SMILES	Tg IFNy HTS
CCN(CC)C(=O)CN1C(=O)N2CCCN=C2c2ccc(Cl)cc21	7
CC1CCCCN1C1CN(c2nc(CCN)nc3ccccc23)C1 (centres undefined)	5
Cc1ccc(C(=O)Nc2nnc(Cc3ccc(Cl)cc3)s2)cc1-n1nnnc1C	-7
Cc1ccc(C(=O)N2CCc3c([nH]c4ccccc34)C2c2ccc(C)cc2)cc1 (centres undefined)	i
CCCC(=O)N1CCc2ncc(CN(C)Cc3cncnc3)n2CC1	-14
CN(C)C(=O)[C@H]1C[C@@H]2CCN(S(C)(=O)=O)C[C@H]2O1	-2
COCC12CCCOC1CCN(C(=O)C1=CCCC1)C2 (centres undefined)	-81*
Cc1nn(C)c(C)c1CNC(=O)Nc1csc2ccccc12	-64
Nc1cc(-c2ccc(Cl)cc2)nc(N)n1	100
COc1ccc(OCCNC(=O)c2cccs2)cc1	2
CCn1cncc1CNC(=O)c1ccc(-c2ccccc2Cl)o1	-32
COc1ccccc1CCCNc1cc(C(C)Cn2nc(C)c(C)c2C)nc(C)n1 (centres undefined)	-11
O=C(Cn1c(=O)cc(-c2nc(C3CC3)no2)c2ccccc21)NCc1ccc(F)cc1	10
Cc1ccc(OCc2nc(-c3cccs3)no2)cc1C	29
Cc1ccc2[nH]cc(-c3nccc(C(F)(F)F)n3)c2c1	-12
COc1ccc(NC(=O)c2nnn(Cc3nc(-c4ccc(Cl)cc4)oc3C)c2C)cc1OC	-21
Clc1ccc(CNc2nc(SCc3ccc(Cl)cc3)nc3ccccc23)cc1	-48
Cc1ccoc1C(=O)N1CCc2c(nnn2C)C1COCC1CC1 (centres undefined)	1
Cc1ccccc1C(=O)Nc1ccc(-c2nc(Cn3nc(C)c(C)c3C)c(C)o2)cc1	-97*
CCC(C)C1N=C2c3ccccc3N=C(SCc3ccc(F)cc3)N2C1=O (centres undefined)	-9
Cc1cc(C(=O)Nc2ccc3c(c2)C(=O)N(C)[C@H]2CC[C@@H](CC(=O)NCc4ccc(-c5ccccc5)cc4)O[C@H]2CO3)no1	-79*
Cc1cnn(Cc2nc(-c3ccc(NC(=O)c4sccc4C)cc3)oc2C)c1	-51
COc1ccccc1S(=O)(=O)N[C@@H]1C[C@@H](CO)N(C)C1	-7
Cc1ccc(CN2CCC3(COCc4cnc(NCc5ccco5)nc43)C2)cc1 (centres undefined)	-28
COc1ccc2c(c1)NC1(CCN(C(=O)COc3cccc(C)c3)CC1)c1cccn1-2	-129*
SMILES	Tg IFNy HTS
O=C(NCCc1csc(C2CCN(C(=O)c3ccoc3)CC2)n1)C1CCC1	-2
CCc1ccc(Nc2nc(C(=O)NCc3ccco3)nc3ccccc23)cc1	-58
CC1NCCn2c(COCc3ccccn3)cnc21 (centres undefined)	-83*
CCOC(=O)c1noc2nc(C)n(Cc3nc(-c4cccc(Br)c4)oc3C)c(=O)c12	44
Cc1noc(C)c1CN1CCC2(CC1)CCN(c1ncccn1)C2	-4
COC1CCCC(C(=O)N2CCC3(CC2)C(=O)Nc2ccc(-c4ccc(C(C)=O)cc4)cc23)C1 (centres undefined)	-86*
Cc1cc(C)c2nc(C)cc(C(=O)N3CCC4(CC3)CN(C)CCN4C)c2c1	-9
CCOC(=O)c1nc(N2CCOCC2)c2ccccc2n1	93
Cc1oc(-c2ccc(C(=O)N3CCN(c4ccccn4)CC3)cc2)nc1CN1CCc2ccccc21	-8
OCC1OC(n2cnc3c(NC4CCCC4)ncnc32)C(O)C1O (centres undefined)	9
CCOC(=O)c1c(NC(=O)c2c(C)nn(-c3ccccc3)c2Cl)sc(C)c1C	-48
CC(c1cccs1)N(C)C(=O)Cc1[nH]nc2ccccc12 (centres undefined)	-2
Cc1nc(-c2cn(C(C)C)c3ncccc23)sc1C(=O)N1CCCC(C)C1 (centres undefined)	-117*
Cc1ccc2cc(C)c3nn(CCNC(=O)C4CSC(c5ccncc5)=N4)c(=O)n3c2c1 (centres undefined)	-110*
CCOc1ccc(-c2nc3c(s2)CN(S(=O)(=O)c2cc(F)ccc2C)CC3)cc1	-95*
CC(=O)N1CCC12CCN(Cc1ccc(C)s1)CC2	-8
CN(C)C(=O)c1cccc(-c2ccc(C3[C@H]4CNC[C@@H]3N4S(=O)(=O)Cc3ccccc3)cc2)c1 (some centres undefined)	-13
CCCc1sc(Nc2ccc(C(=O)OC)cc2)nc1-c1ccccc1	91
Cc1cc(CC(C)CC(C)(C)C)n(O)c(=O)c1 (centres undefined)	-68
CN(C)C(=O)c1ccc2nnc3ncn(Cc4ccccc4)c3c2c1	-46
OCc1csc(N2CC(c3cccnc3)C2)n1	4
FC(F)(F)c1cccc(NC(=S)Nc2ccccn2)c1	-113*
COC(=O)C1=C(C)NC(C)=C(C(=O)O[C@H]2CCN(Cc3ccccc3)C2)[C@H]1c1cccc([N+](=O)[O-])c1	-2
COc1cccc(S(=O)(=O)Nc2ccc3c(c2)C(=O)N(C)C[C@@H](OC)[C@@H](C)CN(Cc2ccccc2F)[C@H](C)CO3)c1	-53
COCCn1c2c(ccc1=O)CC(NCc1cnn(C)c1)CC2 (centres undefined)	41
COc1ccc(Nc2nc(-c3nnc(-c4cccc(C)c4)o3)nc3ccccc23)cc1	i
